Screens (PubChem BioAssay)
An excerpt weighted towards active compounds, which were near 6.7% of everything screened.
SW480 rereplic = DNA re-replication induction in SW480 cells; SW480 DNA re-replication, Hoechst DNA content imaging, 48 h; Potency, µM (top dose mostly 46.1 µM), for inactives: at the top dose re-replication activation, hits mostly activators; actives 1.8% (n = 340,000); AID 624297; further: % of control where 0% means no effect; nearly all actives have a fitted effect of over 55% in size
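Quantitative HTS format with DMSO vehicle controls; 48 hr drug incubation at 37 C, then 40 min Hoechst staining and scanning imager measurement at 405 nm excitation.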
KB-V1 cytotox = KB-V1 MDR subline cytotoxicity | KB-V1 MDR cells viability, CellTiter-Glo, 72 h | Potency, µM (highest dose often 46.1 µM), usual class: cytotoxic | actives 3.4% (n = 400,000) | AID 1347076; further: on the % scale 0 is the no-effect control and ±100 the full control effect; nearly all actives have a fitted effect of over 60% in size
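Readout: CellTiter-Glo luminescence, 10 min after addition. Cells: KB-V1 MDR subline, 72 h at 37 degrees C with compound. Analysis: corrected, normalized data fitted to concentration-effect curves.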
MCF10A rerep = DNA re-replication induction in MCF 10a cells. MCF 10A DNA re-replication, Hoechst nuclear intensity, 48 h. actives 2.9% (n = 350,000). Potency, µM (doses to about 46.1 µM), inactives show at the top dose activity, positive = re-replication, actives largely listed as activators; further: % of control where 0% means no effect; nearly all actives have a fitted effect of over 50% in size
KB-3-1 cytotox = kills parental KB-3-1 adenocarcinoma cells; actives 1.4% (n = 400,000); AID 1347075; KB-3-1 viability, CellTiter-Glo ATP luminescence, 72 h; Potency, µM (doses to about 46.1 µM), hits mostly cytotoxic; further: on the % scale 0 is the no-effect control and ±100 the full control effect; nearly all actives have a fitted effect of over 60% in size
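Parental KB-3-1 adenocarcinoma cells in phenol-red-free DMEM with 10% FBS were pin-treated with compounds at several concentrations, incubated 72 h at 37 °C, and viability read by CellTiter-Glo luminescence; concentration-effect curves were fitted after normalization.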
PINK1 modulator = modulators of PINK1 expression. actives 0.2% (n = 410,000). PINK1 immunofluorescence, high-content cytometry, 24 h. Potency, µM (top dose mostly 76.6 µM), without a hit: at the highest dose activation (PINK1 increase), hits mostly activators; active means well fitted activation curve with a large enough effect; inconclusive means small, poorly fitted or top-dose-only effect; cell line not stated here; further: % of control where 0% means no effect; nearly all actives have a fitted effect of over 65% in size
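Stable cell line, 250 cells/well, 12 h attachment; compounds pinned at 5 concentrations, 24 h; CCCP control. Fixed with nuclear dye, primary antibodies 12 h at 10 degrees C, secondary plus cell stain; laser-scanning cytometer read.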
Starred values were filed as active, the others as inactive; i = inactive; ? = inconclusive; nt = no result shown; ! = a repeat was not active; [ ] = remark or other dose. Unless noted, the call rests on the fitted dose curve; in most records, active means well fitted curve in the direction sought with a large enough effect; inconclusive means small, poorly fitted or top-dose-only effect, or another doubt; inactive means no such curve, though single readings can be large; an effect the other way counts as inactive or inconclusive. Potency means the concentration at half of the fitted maximal effect.

SMILES	SW480 rereplic	KB-V1 cytotox	MCF10A rerep	KB-3-1 cytotox	PINK1 modulator
Oc1cccc2ccc(/C=C/c3ccccc3Cl)nc12	?	i	13%	i	17%
NS(=O)(=O)c1ccc(Sc2nc3ccccc3s2)c([N+](=O)[O-])c1	-22%	?	5.8µM*	i	21%
CCC(=O)Nc1ccc(/C=C(\C(C)=O)C(=O)c2ccccc2)cc1	5%	i	?	?	0%
CCC(NC(=O)Nc1nnc(C(F)(F)F)s1)(C(F)(F)F)C(F)(F)F	?	4.1µM*	?	10µM*	?
CCOCCCNC(=O)/C(C#N)=C/c1ccc(Cl)c([N+](=O)[O-])c1	-4%	?	18µM*	?	-1%
CCCCNc1cc(C)nc(NCc2ccccc2)n1	-2%[9.22 µM]	5.8µM*	25%	6.5µM*	?
O=S(Cc1cc(Sc2ccccc2)nc(-c2ccccc2)n1)c1ccccc1 (stereo not drawn)	?	?	23µM*	?	16%
FC(F)(F)c1ccccc1-c1nccc(NCc2ccccc2)n1	nt	nt	nt	nt	2%
CC(=O)c1ccc(NC(=O)CSc2nc(N3CCOCC3)nc(N3CCOCC3)n2)cc1	-5%	?	5%	i	0%
COc1ccc(S(=O)(=O)N2CCN(Cc3nc4ccc(C)cc4o3)CC2)cc1Cl	nt	i	nt	i	0%
COc1ccc(NC(=O)c2nnn(Cc3nc(-c4cc(OC)c(OC)c(OC)c4)oc3C)c2C)cc1Cl	nt	i	nt	i	4%
CCN(C[C@H]1N[C@@](C)(C(=O)OC)[C@H]2C(=O)N(Cc3ccccc3)C(=O)[C@@H]12)C(=O)c1ccccc1	1%	i	1%	i	0%
CCCCCc1c(-c2ccccc2OC)ncn1CCc1ccccc1OC	nt	12µM*	nt	23µM*	?
Cc1nn(C)c(C)c1NC(=O)COc1ccc(Cl)cc1Br	-3%	nt	16µM*	nt	-1%
Clc1ccc(CNc2nc(CN3CCOCC3)nc3scc(-c4ccccc4)c23)cc1	-11%	21µM*	13µM*	?	-1%
N#CCc1nc2ccc(S(=O)(=O)N3CCOCC3)cc2s1	150%	i	13µM*	i	-2%
O=C(NCC1CCCO1)c1ccccc1OCc1ccc(Cl)cc1 (stereo not drawn)	3%	3.7µM*	7%	i	-1%
CCOC(=O)c1ccc(N2CCN(c3ccccc3OC)CC2)c(NC(=O)Nc2ccc(CC)cc2)c1	nt	nt	nt	nt	2%
CC1CCC(N2CC(=O)N(C3CCCCC3)C(c3ccc(F)cc3)C2=O)CC1 (stereo not drawn)	nt	nt	nt	nt	0%
O=S(=O)(Cc1cc(Cl)nc(-c2ccccc2)n1)c1ccccc1	?	i	21µM*	i	?
CN(CC(=O)Nc1ccc(S(=O)(=O)N2CCCC2)cc1)CC(=O)Nc1ccc(F)c(F)c1F	-4%	?	6%	i	3%
N#C/C(=N\Nc1cccc(C(F)(F)F)c1)C(=O)c1ccsc1	-15%	3.3µM*	?	16µM*	11µM*
COc1ccc(C(C[N+](=O)[O-])c2c(-c3ccccc3)cc3ccccn23)c(OC)c1 (stereo not drawn)	?	?	16µM*	?	10%
COc1cccc(-c2ccc(C#N)c(OC(=O)c3c(Cl)cccc3Cl)n2)c1	-68%	16µM*	25%	i	5%
COc1cccc(CNC(=O)C2CCN(S(=O)(=O)c3c(C)noc3/C=C/c3cccs3)CC2)c1	nt	nt	nt	nt	1%
SMILES	SW480 rereplic	KB-V1 cytotox	MCF10A rerep	KB-3-1 cytotox	PINK1 modulator
Cc1cnc(NC(=O)CCc2ccccc2)s1	13µM*	i	10µM*	?	11%
CCOc1ccc(C2NC(=O)NC(C)=C2C(=O)OCc2ccccc2)cc1 (stereo not drawn)	?	?	21µM*	?	0%
O=C(Nc1cccc(Cl)c1)C1COc2ccccc2O1 (stereo not drawn)	-2%	i	-6%	i	2%
Cc1cccn2c(=O)c3cc(C(=O)NCCN4CCOCC4)c(=N)n(CCN4CCOCC4)c3nc12	26µM*	?	12µM*	i	0%
Cc1ccc(C)c2nc(SCC(=O)N3CCCc4ccccc43)c(C#N)cc12	-1%	i	?	i	-3%[38.3 µM]
COc1cccc2cc(-c3nnc(-c4ccccc4)o3)c(=O)oc12	?	i	1%	i	2%
C=CCc1c(C)nc(C)nc1N/N=C/c1ccc([N+](=O)[O-])cc1	3%	i	-2%	i	-1%
CCOc1ccc(CCNC(=O)c2ccc(C)c(S(=O)(=O)N3CCOCC3)c2)cc1OCC	-5%	21µM*	0%	?	2%
Cc1ccc(NC(=S)c2nc3ccccc3[nH]2)cc1	-5%	23µM*	?	?	29%
N#Cc1c(N)nc2c(c1-c1ccc(Br)s1)CCCC2	-40%	i	-5%	?	-1%
COC(=O)C1=C(C)NC(=O)CC1c1ccccc1F (stereo not drawn)	?	i	5.8µM*	i	1%[38.3 µM]
CCOc1ccc(C(=O)Nc2ccc(Cl)c(-c3nc4cc(C)cc(C)c4o3)c2)cc1	nt	i	nt	i	0%
CC(=O)c1ccc(S(=O)(=O)Nc2ccc(C(=O)N(C)CC(=O)Nc3cccc(C)c3C)cc2)cc1	?	i	-2%	i	0%
NC1=NC(=O)/C(=C/c2cccs2)S1	1%	i	3%	i	-1%[38.3 µM]
CC(=O)c1sc(NC(=O)CCc2ccccc2)nc1C	nt	?	nt	i	3%
O=C(Cc1c(F)cccc1Cl)Nc1nccs1	-1%	i	0%	i	3%
Cc1cccc2cc(CN(CC3CCCO3)C(=S)NCc3ccco3)c(=O)[nH]c12 (stereo not drawn)	?	4.1µM*	7%	i	6%
Cc1ccc(S(=O)(=O)Oc2ccccc2/C=N/Nc2ccc(C(=O)O)cc2)cc1	?	?	18µM*	i	11%
